# In PubChem BioAssay (NCI):
# Compounds without any hit were thinned out: in the full panel of roughly 79,000, 15% have a hit. A number with no mark means an inactive call. Active and inactive are the calls of the source. Rule as the data show it: active = growth inhibition above about 70%; inactive = the rest.
# Columns and labels:
# [1] = NCI Yeast Anticancer Drug Screen. Data for the rad50 strain (AID 155);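 also: 0% = growth of vehicle-only cultures of the same strain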; conditions: S. cerevisiae rad50 strain growth inhibition; at 50.0 µM; stronger effect = higher value
# How it was run: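 Inhibition values express reduced yeast growth in compound-treated cultures relative to vehicle-treated controls.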
# [2] = NCI Yeast Anticancer Drug Screen. Data for the mec2-1 strain (AID 157); conditions: S. cerevisiae mec2-1 strain, at 50.0 µM, stronger effect = higher value
# How it was run: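 Growth inhibition is read against vehicle-treated controls after compound exposure of the mec2-1 yeast strain, which is defective in DNA damage repair or cell cycle control.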
# [3] = NCI Yeast Anticancer Drug Screen. Data for the sgs1 mgt1 strain (AID 161);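 also: 0% = growth of cultures given vehicle only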; conditions: S. cerevisiae sgs1 mgt1 strain, at 50.0 µM, stronger effect = higher value
# How it was run: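 Compounds are added to genetically altered yeast, and growth is compared with cultures given vehicle alone to give percent inhibition.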
# [4] = NCI Yeast Anticancer Drug Screen. Data for the cln2 rad14 strain (AID 165);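 also: 0% = growth equal to vehicle treated cultures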; conditions: S. cerevisiae cln2 rad14 strain, at 50.0 µM, stronger effect = higher value
# How it was run: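 Growth inhibition, relative to vehicle-treated controls, is the read-out. The test organism is a yeast strain with defined genetic alterations, cln2 rad14.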
# [5] = NCI Yeast Anticancer Drug Screen. Data for the bub3 strain (AID 167); conditions: S. cerevisiae bub3 mutant strain, at 50.0 µM, stronger effect = higher value
# How it was run: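 Steps: expose the mutant yeast strain to compound; grow alongside vehicle-treated cultures; measure growth; express inhibition against the vehicle cultures.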
# [6] = NCI Yeast Anticancer Drug Screen. Data for the mlh1 rad18 strain (AID 175); conditions: S. cerevisiae mlh1 rad18 strain growth inhibition; at 50.0 µM; stronger effect = higher value
# How it was run: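 Cells of a genetically altered yeast strain, deficient in DNA damage repair, were treated with compound. Their growth was then compared with that of vehicle-treated cultures to give inhibition.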
SMILES,growth inhibition [1],growth inhibition [2],growth inhibition [3],growth inhibition [4],growth inhibition [5],growth inhibition [6]
COc1ccc(OC)c(NC(=O)C2=C(C)NC(C)=C(C(=O)Nc3cc(OC)ccc3OC)C2c2cccc([N+](=O)[O-])c2)c1,1.05%,8.65%,1.9%,-9.3%,7.5%,4.25%
CCOC(=O)C(OCC1CC=CCC1)Sc1ccccc1 (centres undefined),10.6%,-24.6%,-4.95%,-19.3%,-9.7%,-13.9%
Nc1ncnc2c1S(=O)(=O)NCN2,5.05%,-15.8%,0.45%,-17.3%,-3.15%,-11.7%
COC(=O)N[C@H](C(=O)O)C(C)O[Si](C)(C)C(C)(C)C (some centres undefined),-16.2%,-14%,-52.6%,8.2%,-33%,-34.5%
Cc1c(C(=O)O)c2ccccc2[nH]c1=O,-2.85%,-1.25%,2.85%,-40%,-13.2%,2.5%
CC(=O)NC(CCCN)C(=O)NCc1ccccc1 (centres undefined),3.45%,-19.2%,-20.3%,17.5%,-3.45%,-22.6%
COc1cccc(C=NC23CC4CC(CC(C4)C2)C3)c1,-22.2%,-3.15%,3.65%,-0.9%,6.85%,-6.8%
BrC1=C(c2ccccc2)C2CCCCC2C1(Br)c1ccccc1 (centres undefined),96.2% (active),97.1% (active),97.8% (active),96.9% (active),96.8% (active),98% (active)
NCCCNCCS,19.6%,1.5%,22.6%,18.3%,2.5%,17.1%
O=c1[nH]c2cc(Cl)ccc2nc1/C=C(\O)c1ccc(F)cc1,23.1%,17.6%,17.2%,8.2%,-6.3%,27.4%
Cc1ccc(S(=O)(=O)NC(=O)C2S(=O)(=O)OCCOS2(=O)=O)cc1,-2.75%,4.15%,-7.1%,-1.85%,-11.3%,-16.4%
COc1cc(/C=C2\SC(=S)N(C=C3C(=O)NC(=O)NC3=O)C2=O)cc(OC)c1OC,7.5%,-0.75%,19.1%,11.8%,7%,5.65%
CN(CN(C)/N=C/c1cccc([N+](=O)[O-])c1)/N=C\c1cccc([N+](=O)[O-])c1,-0.05%,-11.6%,-2.9%,-40.9%,4.95%,-14.3%
CCCCCCCCCCCCCCC1CC(=O)OC1=O (centres undefined),-22.6%,-30.1%,-9.55%,0.5%,-10.8%,-31.8%
C=CCCN=C(SC)SC,3.8%,20.9%,16.2%,-11.1%,-0.9%,4.4%
O=C(O)/C=C/c1ccc(C(NC(=O)N2C(=O)C=CC2=O)NC(=O)N2C(=O)C=CC2=O)cc1,37.8%,15.8%,42.3%,15.7%,13.3%,19%
Cc1ccccc1OCC(O)COC(=O)CCS(=O)(=O)O (centres undefined),-25.1%,-7%,-7.85%,8.1%,37.2%,-6.3%
O=Cc1cc(Cl)cc(Cl)c1,5%,-18.1%,0.85%,8.7%,8.95%,6.55%
C=C(C)Cc1c(C)c(Cl)cc(Cl)c1OC(=O)Nc1ccccc1,31.8%,9.6%,30.6%,9.35%,29.9%,19.7%
CSc1ncnc2c1ccn2C1OC(COP(=O)(O)O)C(O)C1O (centres undefined),21.8%,-1.35%,-3.4%,-2.45%,-37%,-2.15%

SMILES,growth inhibition [1],growth inhibition [2],growth inhibition [3],growth inhibition [4],growth inhibition [5],growth inhibition [6]
Cc1ccc(-c2nnc(-c3cccc4ccccc34)o2)cc1,1.85%,-31.9%,0.75%,4.1%,-44.1%,-8.05%
COC(=O)CCC(=O)Nc1ccc(Cl)cc1C,-22.8%,-9.45%,-19.9%,-6.5%,-60%,-21.2%
COc1ccc(C(=O)CCN(C)C)c2ccccc12,-9.1%,-19.8%,-17.1%,9.7%,-20.3%,17.5%
CC(=O)OCC(=O)C1(O)CCC2C3CCC4CC(=O)CCC4(C)C3C(=O)CC21C (centres undefined),-3.65%,-5.65%,-11.8%,20.2%,3.7%,9.4%
O=C1c2ccccc2C(=O)N1[C@@H](Cc1ccccc1)C(=O)n1cccc1CO,14.8%,21.4%,20.8%,25.5%,28.9%,10.9%
CC(=O)c1cccc(NC(=O)OCC2CC3C=CC2C3)c1 (centres undefined),25.4%,27.1%,45.9%,4%,52.8%,52.3%
O=C(CC(=O)c1ccc(-c2ccc(C(=O)CC(=O)c3ccccc3)cc2)cc1)c1ccccc1,-16.4%,-11%,-20.4%,-34.4%,-1.8%,-10.7%
OCC1OCOC1C1OCOC1CO (centres undefined),0.55%,4.35%,3.95%,2.9%,-2.55%,-3.45%
NNC(=O)/C(=C/c1ccc(Cl)cc1Cl)NC(=O)c1ccccc1,45%,35.3%,39.3%,60.4%,66.8%,54.5%
COC(=O)CCC(=O)c1ccc2c(c1)CC1(C2)Cc2ccc(C(=O)CCC(=O)OC)cc2C1,-1.45%,-30.6%,-22.4%,5.35%,-20.1%,2.9%
C1=CC([P+](Cc2ccccc2)(c2ccccc2)c2ccccc2)CC1 (centres undefined),81.8% (active),65.5%,55.9%,-1.55%,52.6%,52.9%
CC(C)CCCC(C)C1CCC2C3CC=C4CC(OC(=O)c5ccncc5)CCC4(C)C3CCC12C (centres undefined),3.2%,-12.1%,-10.2%,-28.4%,-0.4%,-23.6%
CC1(C)OC(=O)C(=Cc2ccc(O)cc2)C(=O)O1,-20.9%,-9.45%,-34.5%,-4.6%,-21.5%,-34.3%
c1ccc(C2=NC3(CCCCC3)N=C2c2ccccc2)cc1,27.1%,12.3%,6.6%,-32%,21.2%,25.1%
O=C(O)c1ccc(-c2nn[nH]n2)cc1,-0.85%,-10.1%,-4%,-11.8%,-18.9%,-15.2%
COCC(=O)Oc1ccc[nH]c1=O,1.55%,2.6%,7.85%,-17.1%,-7.25%,22.2%
C/C(=N\NC(=S)N1CCC(C)CC1)c1nccnc1C,6.1%,7.85%,11.4%,28.1%,8.95%,17.7%
CCCCCCCCCCCCCCS(=O)(=O)CCCl,-5.85%,-6.1%,-21.2%,-6.1%,-5.2%,-7.5%
COc1ccc(NC(=O)ON(C)C)cc1,4.45%,-26.6%,5.15%,-63.1%,3.75%,-5.75%
